These results are taken from ChEMBL document CHEMBL3988442, “University of Dundee, Small-Polar-MMV Screening Library” (2021).

Parameters in all cases: scale not given: direction of the effect not stated beside the values
In assay [1] the target is AMP-activated protein kinase, AMPK (Homo sapiens) (UniProt P54646+O43741+P54619+Q9UGJ0+Q9Y478+Q13131+Q9UGI9). The experiment in a line: AMP-dependent Kinase enzyme assay. An in vitro enzyme assay that detects ADP turnover that is directly proportional to AMPK activity. This uses naive AMPK that is activated during the assay with MK-8722. The conditions noted are these: 30 µM. It is filed as functional.

For assay [2], the target named is Protein translocase subunit SecA (Escherichia coli (strain K12)) (UniProt P10408). The experiment in a line: Assay to Identify E. coli SecA ATPase Inhibitors. It is filed as functional. As to conditions: 30 µM.
Chain of Protein translocase subunit SecA (Escherichia coli (strain K12)) (P10408 whole entry): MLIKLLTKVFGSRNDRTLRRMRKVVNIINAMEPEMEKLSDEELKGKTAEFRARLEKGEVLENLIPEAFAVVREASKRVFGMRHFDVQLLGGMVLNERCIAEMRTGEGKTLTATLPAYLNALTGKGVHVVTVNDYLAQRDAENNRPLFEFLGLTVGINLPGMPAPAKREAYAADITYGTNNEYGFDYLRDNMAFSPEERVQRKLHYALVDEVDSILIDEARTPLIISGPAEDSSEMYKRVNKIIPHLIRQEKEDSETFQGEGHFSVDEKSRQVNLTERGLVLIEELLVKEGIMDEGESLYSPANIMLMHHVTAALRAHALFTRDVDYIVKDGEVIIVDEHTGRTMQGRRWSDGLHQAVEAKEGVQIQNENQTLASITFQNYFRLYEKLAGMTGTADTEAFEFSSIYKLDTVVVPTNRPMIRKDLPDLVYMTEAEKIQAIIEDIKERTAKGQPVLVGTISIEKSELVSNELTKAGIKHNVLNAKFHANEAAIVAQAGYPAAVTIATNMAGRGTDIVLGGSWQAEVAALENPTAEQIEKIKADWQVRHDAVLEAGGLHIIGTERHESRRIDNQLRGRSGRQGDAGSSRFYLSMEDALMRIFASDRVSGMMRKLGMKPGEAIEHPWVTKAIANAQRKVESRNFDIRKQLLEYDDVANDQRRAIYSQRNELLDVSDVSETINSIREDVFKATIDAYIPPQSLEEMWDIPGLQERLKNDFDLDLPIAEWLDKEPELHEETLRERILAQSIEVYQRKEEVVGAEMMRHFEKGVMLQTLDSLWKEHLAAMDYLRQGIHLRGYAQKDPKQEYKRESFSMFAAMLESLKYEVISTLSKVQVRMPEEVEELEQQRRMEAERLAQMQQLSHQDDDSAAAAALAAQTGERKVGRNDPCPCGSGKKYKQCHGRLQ
Assay [3] has as its target T1, Ubiquitin-activating enzyme e1, putative (Leishmania donovani (strain BPK282A1)) (UniProt E9BSI1).
T1 sequence (whole entry): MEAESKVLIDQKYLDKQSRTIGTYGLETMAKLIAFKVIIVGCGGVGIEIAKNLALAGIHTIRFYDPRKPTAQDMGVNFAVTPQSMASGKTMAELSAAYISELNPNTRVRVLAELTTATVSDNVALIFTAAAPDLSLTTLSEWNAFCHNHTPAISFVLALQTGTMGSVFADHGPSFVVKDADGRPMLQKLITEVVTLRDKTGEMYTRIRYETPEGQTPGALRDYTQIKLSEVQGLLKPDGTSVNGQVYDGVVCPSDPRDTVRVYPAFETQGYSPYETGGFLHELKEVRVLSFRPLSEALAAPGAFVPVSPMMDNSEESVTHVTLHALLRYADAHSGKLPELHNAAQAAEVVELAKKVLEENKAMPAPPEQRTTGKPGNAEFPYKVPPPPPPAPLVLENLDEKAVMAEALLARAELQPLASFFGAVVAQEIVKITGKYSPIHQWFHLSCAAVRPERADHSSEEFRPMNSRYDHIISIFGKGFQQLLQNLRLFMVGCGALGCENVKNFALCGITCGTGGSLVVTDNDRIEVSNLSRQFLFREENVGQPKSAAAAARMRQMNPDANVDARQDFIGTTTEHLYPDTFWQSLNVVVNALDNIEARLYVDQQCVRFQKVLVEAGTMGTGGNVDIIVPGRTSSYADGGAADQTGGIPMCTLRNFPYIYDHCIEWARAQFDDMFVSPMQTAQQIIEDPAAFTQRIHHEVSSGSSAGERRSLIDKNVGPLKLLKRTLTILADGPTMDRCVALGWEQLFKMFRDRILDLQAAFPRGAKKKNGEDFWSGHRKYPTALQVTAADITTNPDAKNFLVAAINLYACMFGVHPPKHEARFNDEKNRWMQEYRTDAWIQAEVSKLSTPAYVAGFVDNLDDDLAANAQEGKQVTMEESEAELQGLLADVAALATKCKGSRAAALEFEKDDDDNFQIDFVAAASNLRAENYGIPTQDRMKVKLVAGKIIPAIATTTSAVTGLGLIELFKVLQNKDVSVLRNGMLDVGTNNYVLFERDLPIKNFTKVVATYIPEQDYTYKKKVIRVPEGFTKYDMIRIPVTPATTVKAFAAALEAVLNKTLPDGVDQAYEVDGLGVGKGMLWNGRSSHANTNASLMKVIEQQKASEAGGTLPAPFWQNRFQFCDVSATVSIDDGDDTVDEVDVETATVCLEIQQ
The experiment in a line: Leishmania donovani Ubiquitin Activating Enzyme (LdE1). It is filed as functional. The conditions noted are these: 30 µM.

The target of assay [4] is Sialic acid-binding Ig-like lectin 9 (Homo sapiens) (UniProt Q9Y336). The experiment in a line: Hs-Siglec9 ALPHAscreen SOP 20170721. The conditions noted are these: 10 µM. In general terms: Alpha assays give light when donor and acceptor beads are brought close together.
Chain of Sialic acid-binding Ig-like lectin 9 (Homo sapiens) (Q9Y336 whole entry): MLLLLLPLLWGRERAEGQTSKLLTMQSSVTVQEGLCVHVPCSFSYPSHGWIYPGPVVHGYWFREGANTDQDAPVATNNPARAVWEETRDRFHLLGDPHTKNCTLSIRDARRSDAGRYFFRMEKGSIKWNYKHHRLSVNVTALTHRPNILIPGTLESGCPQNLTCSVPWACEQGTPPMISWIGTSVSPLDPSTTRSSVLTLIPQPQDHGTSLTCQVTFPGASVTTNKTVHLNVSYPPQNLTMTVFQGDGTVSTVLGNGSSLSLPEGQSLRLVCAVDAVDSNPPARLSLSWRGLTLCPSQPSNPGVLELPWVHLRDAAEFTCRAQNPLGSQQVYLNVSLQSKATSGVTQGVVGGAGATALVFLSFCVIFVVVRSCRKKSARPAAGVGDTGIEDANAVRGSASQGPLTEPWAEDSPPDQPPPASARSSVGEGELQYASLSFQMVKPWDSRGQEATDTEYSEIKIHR
The next assay concerns Trypanosoma cruzi. Nature of the assay: Trypanosoma cruzi phosphomannomutase and mannose-1-phosphate guanylyltransferase assay. It is filed as functional. As to conditions: 10 µM.
For assay [5], the target named is T2, Arginase-2, mitochondrial (Homo sapiens) (UniProt P78540).
T2 sequence (whole entry): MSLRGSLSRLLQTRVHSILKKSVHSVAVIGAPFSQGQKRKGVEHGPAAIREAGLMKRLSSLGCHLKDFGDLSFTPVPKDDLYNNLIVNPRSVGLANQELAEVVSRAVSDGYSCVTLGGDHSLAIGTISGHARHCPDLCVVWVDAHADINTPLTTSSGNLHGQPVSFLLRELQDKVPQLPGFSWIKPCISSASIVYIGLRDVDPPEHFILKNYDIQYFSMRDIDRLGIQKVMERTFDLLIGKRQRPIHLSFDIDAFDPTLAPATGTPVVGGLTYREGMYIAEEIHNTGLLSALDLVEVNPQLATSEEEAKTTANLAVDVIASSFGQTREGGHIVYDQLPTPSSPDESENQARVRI
Nature of the assay: in vitro enzyme assay to detect the production of urea directly proportional to the activity of Arginase II. Further: in the data most compounds retested in dose-response had high values. It is filed as functional. The conditions noted are these: 33.3 µM.

Assay [6] has as its target T3, Proteasome subunit beta (Trypanosoma cruzi) (UniProt O96673).
T3 sequence (whole entry): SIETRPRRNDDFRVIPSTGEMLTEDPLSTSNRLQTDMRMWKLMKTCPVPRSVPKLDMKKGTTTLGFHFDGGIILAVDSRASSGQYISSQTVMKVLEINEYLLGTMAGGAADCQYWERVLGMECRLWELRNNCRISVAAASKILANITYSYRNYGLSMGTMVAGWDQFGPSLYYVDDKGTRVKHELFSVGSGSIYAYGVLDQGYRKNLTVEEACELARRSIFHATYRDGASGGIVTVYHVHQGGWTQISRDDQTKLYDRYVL
The experiment in a line: Trypanosoma cruzi proteasome chymotrypsin-like activity (TcProtChymo) assay. Further: in the data most compounds retested in dose-response had high values. It is filed as functional. The conditions noted are these: 9.37 µM.

Another assay is filed under the species Homo sapiens. Nature of the assay: To identify inhibition of the IFN signalling (Jak-Stat) pathway via expression of an eGFP reporter gene under the control of an IFN-stimulated response element (ISRE) containing MxA promoter. It is filed as functional. As to conditions: 30 µM. On the technique in general: A reporter such as luciferase makes a cellular process visible.

Assay [7] concerns the target T4, Tyrosyl-tRNA synthetase, putative (Trypanosoma cruzi (strain CL Brener)) (UniProt Q4DSP6).
T4 sequence (whole entry): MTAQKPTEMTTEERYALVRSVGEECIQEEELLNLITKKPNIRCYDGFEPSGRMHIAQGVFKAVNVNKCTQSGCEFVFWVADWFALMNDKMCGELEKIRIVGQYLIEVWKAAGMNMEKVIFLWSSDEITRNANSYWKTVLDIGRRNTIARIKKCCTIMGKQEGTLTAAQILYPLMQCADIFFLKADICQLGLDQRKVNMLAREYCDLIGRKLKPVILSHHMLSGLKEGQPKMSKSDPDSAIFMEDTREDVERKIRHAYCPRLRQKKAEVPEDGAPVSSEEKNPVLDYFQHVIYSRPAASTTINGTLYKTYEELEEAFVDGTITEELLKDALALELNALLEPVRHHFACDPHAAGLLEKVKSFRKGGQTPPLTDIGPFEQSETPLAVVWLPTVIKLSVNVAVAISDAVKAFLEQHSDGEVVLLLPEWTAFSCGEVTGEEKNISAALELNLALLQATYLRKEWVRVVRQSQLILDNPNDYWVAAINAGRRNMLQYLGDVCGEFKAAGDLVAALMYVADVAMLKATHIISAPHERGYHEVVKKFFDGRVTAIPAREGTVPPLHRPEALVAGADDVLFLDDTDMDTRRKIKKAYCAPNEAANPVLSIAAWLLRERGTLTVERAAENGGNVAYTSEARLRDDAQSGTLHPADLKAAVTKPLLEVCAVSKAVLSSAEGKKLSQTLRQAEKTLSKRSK
Nature of the assay: Trypanosoma cruzi tyrosyl tRNA synthetase (TcYRS) _High Tyrosine SOP. Further: in the data most compounds retested in dose-response had high values. As to conditions: 30 µM. It is filed as functional.

The target in assay [8] is T4, Tyrosyl-tRNA synthetase, putative (Trypanosoma cruzi (strain CL Brener)). Nature of the assay: Trypanosoma cruzi tyrosyl tRNA synthetase (TcYRS) SOP. It is filed as functional. As to conditions: 30 µM.
Assay [9] addresses Chromo domain-containing protein 1 (Saccharomyces cerevisiae (strain ATCC 204508 / S288c) (Baker's yeast)) (UniProt P32657). The experiment in a line: ScCHD-1 Enzyme Inhibition Assay. Further: in the data most compounds retested in dose-response had high values. It is filed as functional. The conditions noted are these: 30 µM.

For some of these results: Entries with a potency or affinity are not part of this list.

Chain of Chromo domain-containing protein 1 (Saccharomyces cerevisiae (strain ATCC 204508 / S288c) (Baker's yeast)) (P32657 whole entry, the tested form may be a part): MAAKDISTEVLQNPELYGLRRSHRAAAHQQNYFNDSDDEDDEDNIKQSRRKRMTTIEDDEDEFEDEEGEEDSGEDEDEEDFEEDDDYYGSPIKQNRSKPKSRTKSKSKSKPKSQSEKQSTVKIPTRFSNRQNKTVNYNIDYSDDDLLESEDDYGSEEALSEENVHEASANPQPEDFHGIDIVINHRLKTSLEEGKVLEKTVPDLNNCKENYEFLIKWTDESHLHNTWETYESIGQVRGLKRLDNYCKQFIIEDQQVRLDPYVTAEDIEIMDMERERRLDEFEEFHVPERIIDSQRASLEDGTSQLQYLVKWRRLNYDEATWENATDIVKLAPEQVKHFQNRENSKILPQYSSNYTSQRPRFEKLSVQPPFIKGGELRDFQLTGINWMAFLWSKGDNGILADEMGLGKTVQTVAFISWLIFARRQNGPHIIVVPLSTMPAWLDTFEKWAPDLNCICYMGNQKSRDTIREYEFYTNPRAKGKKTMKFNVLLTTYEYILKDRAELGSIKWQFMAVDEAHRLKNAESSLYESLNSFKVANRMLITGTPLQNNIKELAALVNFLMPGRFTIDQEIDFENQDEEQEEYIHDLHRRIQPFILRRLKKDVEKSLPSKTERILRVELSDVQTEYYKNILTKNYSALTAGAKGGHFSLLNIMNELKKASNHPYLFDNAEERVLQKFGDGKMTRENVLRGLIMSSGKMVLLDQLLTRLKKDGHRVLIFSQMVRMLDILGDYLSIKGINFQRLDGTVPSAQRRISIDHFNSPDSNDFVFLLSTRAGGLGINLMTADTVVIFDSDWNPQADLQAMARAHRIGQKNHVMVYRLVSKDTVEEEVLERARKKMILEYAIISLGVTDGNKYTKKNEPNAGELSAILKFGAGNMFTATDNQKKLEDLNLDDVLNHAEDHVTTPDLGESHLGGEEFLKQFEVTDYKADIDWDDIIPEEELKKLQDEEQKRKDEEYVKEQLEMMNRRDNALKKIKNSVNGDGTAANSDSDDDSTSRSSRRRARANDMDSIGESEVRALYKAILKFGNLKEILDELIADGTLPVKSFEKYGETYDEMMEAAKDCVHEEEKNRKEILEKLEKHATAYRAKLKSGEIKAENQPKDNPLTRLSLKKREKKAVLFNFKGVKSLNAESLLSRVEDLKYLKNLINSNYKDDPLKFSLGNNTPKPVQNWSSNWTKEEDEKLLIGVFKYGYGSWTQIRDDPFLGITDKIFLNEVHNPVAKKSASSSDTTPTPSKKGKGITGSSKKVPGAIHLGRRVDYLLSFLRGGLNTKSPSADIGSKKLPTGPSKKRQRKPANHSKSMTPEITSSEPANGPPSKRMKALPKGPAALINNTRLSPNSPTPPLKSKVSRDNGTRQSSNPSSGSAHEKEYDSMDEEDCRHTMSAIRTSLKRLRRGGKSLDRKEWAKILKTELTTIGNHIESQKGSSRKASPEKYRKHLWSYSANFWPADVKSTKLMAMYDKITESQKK

Consider `CCc1cc(N2CCC(NCCc3ccc(C)o3)CC2)nc(C)n1`, for which the Percent Effect in assay [1] was found to be 5.69%.
In the case of `CC(CC#N)NC(=O)c1cc(Br)c2c(c1)OCCO2` (centres undefined), the Percent Effect is -2.19% in [2]; -5.33% in assay [3]; -0.459% in assay [4]; -4.22% in the assay with Trypanosoma cruzi; 3.1% in [5]; -1.61% in [6]. Besides, the Percent Effect was 7.62% in the assay filed under Homo sapiens, 0.526% in assay [7], 2.56% in assay [8] and -4.98% in assay [9].
As for `Cc1cc(CN2CCN(S(=O)(=O)c3c(C)c(Cl)cc(C)c3Cl)CC2)on1`, the Percent Effect in assay [1] was -3.43%.
Same read-out and setting: then `Cc1nonc1CN1CC[C@@](O)(C2CCC2)[C@H](C)C1`, with -1.54%.
Same read-out and setting: under `Cc1cnn(C2CN(CCOc3ccccc3C#N)C2)c1` stands 6.15%.
`Cc1noc(CCCNC(=O)C2CSCN2C(=O)C(C)(C)C)n1` (centres undefined): the Percent Effect in [1] is -6.28%.
Same read-out and setting: under `Cc1noc(C)c1-c1n[nH]c2c1CN(S(=O)(=O)c1cccs1)CC2` stands 2.21%.
Same read-out and setting: under `Cc1cc(C)n(C2CN(c3nc(-c4ccncc4)nc4c3CCC4)C2)n1` stands 2.99%; under `CN1CCN(CCOc2ccc(NC(=O)c3ccc[nH]3)cc2)CC1`, 6.53%.
The same measure, in the same setting: under `CC(CC(=O)c1ccco1)NC(=O)c1ccccn1` (centres undefined) stands -8.76%; under `COc1ncccc1C(=O)NCCn1cnc(C)cc1=O`, -2.02%; under `Cc1cc(C)c2cc(C(=O)N3CCNC(=O)C3)[nH]c2c1`, 1.52%.
As for `Cc1nc(CN(C)S(=O)(=O)c2ccccc2Br)no1`, in [1], the Percent Effect is 6.12%.
For the compound `CC(=O)N1CC(c2ccnc(Nc3nccs3)n2)C1`, the Percent Effect in assay [1] amounted to 1.83%.
On to `CCN(C(=O)Cn1cc(NC(=O)C(C)(C)C)cn1)c1ccccc1`, for which, in assay [1], the Percent Effect is -3.26%.
Turning to `CC(NC(=O)NCc1cccnc1N(C)C)c1ccc(F)cc1` (centres undefined), in assay [1], the Percent Effect was -7.51%.
In the case of `CCN(CC)C(=O)CN1CCCC1C(=O)N(C)C` (centres undefined), in assay [1], the Percent Effect is -2.41%.
On the same count and under the same terms, under `c1csc(N2CCN(c3ncnc4sccc34)CC2)n1` stands 18.5%.
The same measure, in the same setting: under `COCC[C@]1(O)CCN(CC(=O)NCc2ccccc2C)C[C@H]1C` stands 8.23%; under `COc1ncccc1-c1cc(C(=O)NC2CC2)ccn1`, -1.79%.
For `Cc1nc(C(C)C)sc1C(C)N(C)C(=O)c1ccc(=O)n(C)n1` (centres undefined), the Percent Effect in assay [1] was -6.04%.
On the same count and under the same terms, then `O=C1CCC(=O)N1CCn1nnc(-c2ccc(Br)cc2)n1`, with -9.11%; and `O=C(C1COCCO1)N1CCN(CC(F)(F)F)c2ccccc21` (centres undefined), with 12.8%.
Same read-out and setting: then `Cc1c(C(=O)NCC(C)(C)S(C)(=O)=O)cccc1-c1ccccn1`, with 11.1%; and `CC(C(=O)N1CCCCC1)N1CCN(c2ncc(Cl)cn2)CC1` (centres undefined), with -3.64%.
In the case of `COc1ccc2c(c1)OCC(CNC1CCc3nc(C)nn3C1)=C2` (centres undefined), in assay [1], the Percent Effect was 7.59%.
On the same count and under the same terms, under `CCc1cnc(C(C)NC(=O)N2CCCN(CC(F)F)CC2)s1` (centres undefined) stands -2.53%.
The same measure, in the same setting: under `O=C(NC1CC1)c1nc(Cn2c(C(F)F)nc3ccccc32)no1` stands 10.9%; under `Cn1ccnc1CNC(=O)CC1CCCCO1` (centres undefined), -3.14%.
Turning to `CCNC(=O)c1ccc(NC2CCOC3(CCCC3)C2)nn1` (centres undefined), in assay [1], the Percent Effect is 2.07%.
On the same count and under the same terms, then `CCc1cc(N2CCC(NCCc3ccccc3F)CC2)nc(C)n1`, with 1.26%; and `Cc1cc(NC(=O)CO)nn1-c1ccc(Cl)cc1Cl`, with -3.56%; and `COCc1nc(C2CC2)nn1-c1ccccc1Cl`, with -1.23%.
Still for that read-out and setting: under `COc1cc(CNC(=O)COC2CCCCC2)ccc1O` stands -0.805%.
The same measure, in the same setting: then `Cc1ncc(C(=O)N2CCOC(C(=O)N3CCCCCC3)C2)c(C)n1` (centres undefined), with -3.31%; and `COCc1nn(Cc2ccc(Br)s2)c(=O)o1`, with 13.5%; and `Cc1cccc(COc2ccc(C(C)N)cc2)c1` (centres undefined), with -5.16%.
Turning to `Cc1cc(C)n(CCN2CCC(N(C)Cc3nnc(C)n3C)C2)n1` (centres undefined), in assay [1], the Percent Effect is 3.54%.
For `CCOCCNCc1cc(O)c2cc(C)ccc2n1`, the Percent Effect in [1] is -3.23%.
`CN(CCn1cncc1-c1cnc(N2CCOCC2)nc1)C1CCCC1`: in assay [1], the Percent Effect came out at 12.2%.
